Assay [1] can be described thus: qHTS for Inhibitors of the vitamin D receptor (VDR): Hit Validation using a Texas Red Assay (AID 602201; active = well fitted curve in the direction sought with a large enough effect; an effect the other way counts as inactive or inconclusive; note: potency is the fitted concentration of half-maximal effect). The following applies: VDR coregulator binding, Texas Red fluorescence polarization; agonist-bound VDR ligand-binding domain. In outline: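 Fluorescence polarization with 1.5 uM VDR-LBD, LG19078 and 7 nM Texas Red (final). After 2 hours at ambient temperature, read at Ex 595 nm/Em 615 nm.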

The nature of assay [2]: AP1 Signaling Pathway (AID 357).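 Note: ME-180 reporter cells stimulated with EGF at its EC50 level; % is set by controls: 0 for no effect and ±100 for the full control effect.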 To be noted: ME-180 AP-1-bla reporter, EGF-induced, beta-lactamase ratio, 5 h; at 17.2 µM (top of the series) unless noted. In outline:
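Read-out was the 460nm/530nm emission ratio (excitation 405nm) after CCF4 loading for 2.5 hours at room temperature. Cells carried an AP-1-driven beta-lactamase reporter, were stimulated with EC50 EGF plus compound for 5 hours, and AC50 values came from titrations.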

Assay [3] has as its target Glucocorticoid receptor (Homo sapiens) (UniProt P04150). Put plainly: GR-GFP Redistribution (AID 450;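 active = compounds whose dose series gives a full or clear partial fitted curve of increased nuclear translocation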; note: potency is the fitted concentration of half-maximal effect).
Assay [4] concerns the target Cytochrome P450 1A2 (Homo sapiens) (UniProt P05177). Nature of the assay: p450-cyp1a2 (AID 410; calls by dose curve; note: potency is the fitted concentration of half-maximal effect). The method, boiled down: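 20nM CYP1A2 with 100uM Luciferin-ME (at Km) in 100mM KPO4; compound preincubated 10 min, NADPH regeneration added, 60 min at room temperature. Luciferin quantified by luminescence after detection reagent; normalized to 57 uM furafylline.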
Assay [5] in a line: Stat Signaling Pathway (AID 446).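 Note: ME-180 cervical cancer cells given 40 pM IL-6 alongside compound; SIE-controlled beta-lactamase reporter measured as 460/530 nm FRET emission ratio; % is set by controls: 0 for no effect and ±100 for the full control effect.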 The following applies: ME-180 SIE beta-lactamase reporter, IL-6 stimulated, 5 h; at 17.2 µM (top of the series) unless noted. In outline:
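Screening format detects activators and inhibitors alike: ME-180 SIE-bla cells stimulated at 40 pM IL-6 for 5 hrs with compound, then dual-emission beta-lactamase read at 405 nm excitation.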

The target of assay [6] is Mitogen-activated protein kinase 10 (Mus musculus) (UniProt Q61831). Put plainly: JNK3 AlphaScreen Assay (AID 530).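 Note: kinase came from lysate of stimulated human HepG2 cells; signal reports phosphorylation of biotinylated GST-cJun 1-79 at Ser73 with 10 µM ATP; % is set by controls: 0 for no effect and ±100 for the full control effect.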 The method, boiled down:
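Pre-activated (IL-1β/TNFα) JNK3 in HepG2 lysates phosphorylates biotin-GST-cJun(1-79), 10 uM ATP; anti-phospho-cJun(Ser73) AlphaScreen read at room temperature, pH 7.6 Tris buffer. Compounds pre-incubated 15 min as titrations.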

Assay [7] deals with Guanine nucleotide-binding protein G(i) subunit alpha-1 (Homo sapiens) (UniProt P63096). Nature of the assay: qHTS Assay for Inhibitors of RGS12 GoLoco Motif Activity (Green Fluorophore) (AID 879; active = well fitted curve in the direction sought with a large enough effect; an effect the other way counts as inactive or inconclusive;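 note: 0% = labeled peptide with Gαi1 and full inhibition = labeled peptide alone without protein; negative values mean loss of peptide binding seen as reduced polarization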). The method, boiled down:
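Fluorescence polarization assay: 50 nM Gαi1 with 10 nM FITC-labeled RGS12 GoLoco peptide in 10 mM Tris pH 7.5, 150 mM NaCl, 0.1 mM GDP, 0.05% NP40, 10 min at room temperature with compound.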
On the technique in general: In qHTS, concentration-response curves come from the screen itself.

For assay [8], the target named is Pyruvate kinase (Leishmania mexicana) (UniProt Q27686). Put plainly: qHTS Validation Assay for Inhibitors of Leishmania Mexicana Pyruvate Kinase (AID 945; active = well fitted curve in the direction sought with a large enough effect; an effect the other way counts as inactive or inconclusive;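 note: 0% = DMSO only neutral control wells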). The method, boiled down:
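Eight-point qHTS titrations in triplicate, data normalized to DMSO neutral control. Reaction: 0.2 nM LmPYK E451W mutant, 0.5 mM PEP, 0.1 mM ADP, 7 mM MgCl2, pH 7.2, one hour at room temperature; luminescent ATP detection.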

In assay [9] the target is Pyruvate kinase PKM (Homo sapiens) (UniProt P14618). Nature of the assay: qHTS Assay for Activators of Human Muscle Pyruvate Kinase (AID 954; active = well fitted curve in the direction sought with a large enough effect, not every such curve was filed as active;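 note: 0% = uninhibited enzyme and -100% = no enzyme or full thiadiazolimine inhibition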). In outline: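 Reaction: 0.1 nM purified PKM2 with 0.5 mM phosphoenolpyruvate and 0.1 mM ADP, room temperature, 1 h. Readout: luciferase-based ATP luminescence after stop reagent. Activators judged against a 0.3 nM enzyme column.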
Pyruvate kinase PKM (Homo sapiens), sequence (P14618 whole entry, looked up): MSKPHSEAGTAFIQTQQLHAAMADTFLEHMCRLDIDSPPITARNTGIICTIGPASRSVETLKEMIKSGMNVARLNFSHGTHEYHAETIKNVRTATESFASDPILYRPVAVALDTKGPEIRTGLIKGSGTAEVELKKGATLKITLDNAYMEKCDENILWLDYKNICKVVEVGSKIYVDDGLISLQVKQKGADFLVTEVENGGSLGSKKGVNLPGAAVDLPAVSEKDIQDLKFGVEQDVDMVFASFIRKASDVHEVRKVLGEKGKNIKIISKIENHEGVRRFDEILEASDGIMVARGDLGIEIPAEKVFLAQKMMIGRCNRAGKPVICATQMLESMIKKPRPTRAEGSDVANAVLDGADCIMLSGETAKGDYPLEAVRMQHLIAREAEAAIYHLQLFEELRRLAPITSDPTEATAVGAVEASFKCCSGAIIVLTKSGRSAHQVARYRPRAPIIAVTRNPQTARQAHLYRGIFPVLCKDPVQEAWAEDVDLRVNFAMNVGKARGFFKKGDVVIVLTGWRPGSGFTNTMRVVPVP

For assay [10], the target named is Alpha-galactosidase A (Homo sapiens) (UniProt P06280). Nature of the assay: Counterscreen for Glucocerebrosidase Inhibitors: qHTS Assay for Human alpha-Galactosidase at pH 4.5 (AID 992; active = well fitted curve in the direction sought with a large enough effect; an effect the other way counts as inactive or inconclusive; note: 0% is about no effect). In outline:
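Concentration-response curves (0.7 nM to 77 uM final) were modeled with the Hill equation to give AC50. Reactions: 2 nM enzyme, 80 uM fluorogenic alpha-galactoside, pH 4.5 citric acid buffer, 20 min, room temperature.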
A general note: A counterscreen serves to expose hits that act by an unwanted route or on another target.

Assay [11] concerns the target alpha-glucosidase (Oryza sativa, rice) (UniProt Q653V4). Put plainly: Counterscreen for Glucocerebrosidase Inhibitors: qHTS Assay for Rice alpha-Glucosidase at pH 5.0 (AID 997; active = well fitted curve in the direction sought with a large enough effect; an effect the other way counts as inactive or inconclusive;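 note: 0% = full activity with enzyme and -100% = basal without enzyme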). In outline:
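Rice alpha-glucosidase (4 nM final) with 400 uM 4-methylumbelliferyl-alpha-D-glucopyranoside in citrate buffer pH 5.0, 20 min at room temperature, stopped at pH 10; fluorescence 365/440 nm, compounds 0.7 nM–77 uM, AC50 from Hill fits.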

Values without a mark were called inactive. Results filed as inconclusive are left out. Calls of active or inactive are those of the source. Unless noted, calls come from the whole dose curve; as a rule, active = well fitted curve in either direction with a large enough effect (not every such curve was filed as active); inconclusive = small, poorly fitted or top-dose-only effect, or another doubt; inactive = flat fitted curve, though single readings scatter.

The record followed here is PubChem BioAssay (NCATS).

Glucocorticoid receptor (Homo sapiens), sequence (P04150 whole entry, looked up): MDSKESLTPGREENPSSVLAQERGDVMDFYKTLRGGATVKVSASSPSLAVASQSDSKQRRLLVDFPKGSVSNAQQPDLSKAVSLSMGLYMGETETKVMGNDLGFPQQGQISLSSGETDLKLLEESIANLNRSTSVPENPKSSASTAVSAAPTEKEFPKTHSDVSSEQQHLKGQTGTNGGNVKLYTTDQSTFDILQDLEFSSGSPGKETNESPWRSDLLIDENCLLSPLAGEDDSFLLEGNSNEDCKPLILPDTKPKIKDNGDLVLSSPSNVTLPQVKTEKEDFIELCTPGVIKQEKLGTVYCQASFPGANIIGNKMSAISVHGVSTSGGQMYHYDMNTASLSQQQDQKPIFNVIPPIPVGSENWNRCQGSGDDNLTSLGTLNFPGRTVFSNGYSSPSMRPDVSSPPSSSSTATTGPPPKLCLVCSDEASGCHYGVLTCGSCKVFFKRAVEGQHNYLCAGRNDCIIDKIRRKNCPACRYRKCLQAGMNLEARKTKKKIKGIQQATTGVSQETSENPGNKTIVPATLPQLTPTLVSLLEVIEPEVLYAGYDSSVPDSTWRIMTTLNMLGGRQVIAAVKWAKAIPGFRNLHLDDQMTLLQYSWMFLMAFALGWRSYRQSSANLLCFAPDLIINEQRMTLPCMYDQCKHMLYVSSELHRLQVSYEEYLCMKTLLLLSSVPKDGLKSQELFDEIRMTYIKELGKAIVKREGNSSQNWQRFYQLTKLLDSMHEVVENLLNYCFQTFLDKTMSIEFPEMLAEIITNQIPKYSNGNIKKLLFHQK
Cytochrome P450 1A2 (Homo sapiens), sequence (P05177 whole entry, looked up): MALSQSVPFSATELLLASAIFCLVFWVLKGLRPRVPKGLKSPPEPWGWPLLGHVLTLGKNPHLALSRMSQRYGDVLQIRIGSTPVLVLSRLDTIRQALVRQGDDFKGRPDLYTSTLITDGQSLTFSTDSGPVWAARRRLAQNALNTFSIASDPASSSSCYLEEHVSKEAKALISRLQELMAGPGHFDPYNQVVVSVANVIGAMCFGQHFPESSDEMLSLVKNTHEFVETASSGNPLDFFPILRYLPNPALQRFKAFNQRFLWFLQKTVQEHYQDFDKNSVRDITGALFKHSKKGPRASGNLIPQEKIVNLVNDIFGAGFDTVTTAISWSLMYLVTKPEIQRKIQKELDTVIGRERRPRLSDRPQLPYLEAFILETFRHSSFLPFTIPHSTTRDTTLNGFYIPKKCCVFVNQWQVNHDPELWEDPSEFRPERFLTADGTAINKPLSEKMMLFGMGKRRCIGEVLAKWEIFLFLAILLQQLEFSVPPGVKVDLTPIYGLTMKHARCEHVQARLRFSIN
Pyruvate kinase (Leishmania mexicana), sequence (Q27686 2-499 E452W): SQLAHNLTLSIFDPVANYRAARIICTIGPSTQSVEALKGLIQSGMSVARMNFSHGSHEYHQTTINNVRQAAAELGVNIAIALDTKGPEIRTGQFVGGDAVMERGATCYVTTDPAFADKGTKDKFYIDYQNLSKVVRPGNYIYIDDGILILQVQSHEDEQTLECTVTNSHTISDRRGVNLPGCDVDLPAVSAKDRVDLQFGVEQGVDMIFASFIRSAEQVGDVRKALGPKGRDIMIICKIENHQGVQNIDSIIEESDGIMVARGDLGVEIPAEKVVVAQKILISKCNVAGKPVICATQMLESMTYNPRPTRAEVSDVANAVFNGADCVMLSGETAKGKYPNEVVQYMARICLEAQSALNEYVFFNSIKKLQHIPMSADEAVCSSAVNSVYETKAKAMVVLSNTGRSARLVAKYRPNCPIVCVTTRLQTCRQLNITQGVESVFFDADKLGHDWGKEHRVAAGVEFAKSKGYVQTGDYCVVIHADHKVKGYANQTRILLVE
Guanine nucleotide-binding protein G(i) subunit alpha-1 (Homo sapiens), sequence (P63096 whole entry, looked up): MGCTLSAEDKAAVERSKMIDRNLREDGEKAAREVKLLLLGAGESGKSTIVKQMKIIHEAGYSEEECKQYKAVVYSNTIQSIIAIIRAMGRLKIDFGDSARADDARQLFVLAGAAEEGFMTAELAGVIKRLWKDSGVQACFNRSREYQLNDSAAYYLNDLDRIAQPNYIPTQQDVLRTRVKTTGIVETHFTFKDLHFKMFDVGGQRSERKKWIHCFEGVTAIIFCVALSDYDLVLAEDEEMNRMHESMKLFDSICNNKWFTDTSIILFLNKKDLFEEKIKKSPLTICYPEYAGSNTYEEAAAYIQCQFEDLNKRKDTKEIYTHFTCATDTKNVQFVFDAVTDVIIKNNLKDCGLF
Alpha-galactosidase A (Homo sapiens), sequence (P06280 whole entry, looked up): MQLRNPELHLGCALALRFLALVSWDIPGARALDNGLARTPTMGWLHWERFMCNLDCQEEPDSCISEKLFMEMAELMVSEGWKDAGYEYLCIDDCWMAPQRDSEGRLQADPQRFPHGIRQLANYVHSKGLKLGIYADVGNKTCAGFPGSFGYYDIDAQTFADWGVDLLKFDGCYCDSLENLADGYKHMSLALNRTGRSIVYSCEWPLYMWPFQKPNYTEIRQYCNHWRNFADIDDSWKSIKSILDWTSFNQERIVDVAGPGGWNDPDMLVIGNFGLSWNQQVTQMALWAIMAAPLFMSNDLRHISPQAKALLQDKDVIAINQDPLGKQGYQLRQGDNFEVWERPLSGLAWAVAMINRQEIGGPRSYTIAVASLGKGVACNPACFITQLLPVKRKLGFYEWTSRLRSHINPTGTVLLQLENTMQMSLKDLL

Consider `O=C(CCN1CCc2ccccc2CC1)c1ccc2c(c1)OCCO2`, for which, in assay [1], the Potency is 10 µM (active).

For the molecule `Cc1ccc2[nH]c3c(N4CCCCCC4)ncnc3c2c1`, the activity change, negative = inhibition in [2] is -20.6%. Besides, the Potency in assay [3] was over 20.6 µM.

On to `CC(C)N1CC=C2C(C#N)=C(N)C(C#N)(C#N)C(c3ccccc3)C2C1` (stereo not drawn), for which the activity change, negative = inhibition in [2] was 26.3%. In [3], the Potency is over 20.6 µM.

Take `CN1CCc2nc(SCC(=O)Nc3ccc(Cl)cc3)c(C#N)cc2C1`: the activity change, negative = inhibition in [2] is 5.33%. In addition, the Potency in assay [3] was over 20.6 µM.

For the molecule `CCNC(=O)c1cc2c(=O)n3cccc(C)c3nc2n(CCc2ccccc2)c1=N`, the activity change, negative = inhibition in assay [2] is 20.4%. Besides, the Potency in [3] was over 20.6 µM.

With `N#CC1=C(N)C(C#N)(C#N)[C@H](c2ccncc2)[C@H]2CN(C(=O)OCc3ccccc3)CC=C12`, in [2], the activity change, negative = inhibition was -27.2%. Besides, the Potency in assay [3] was over 20.6 µM.

With `Cn1c(N2CCOCC2)nc2c1c(=O)n(Cc1ccc(Cl)c(Cl)c1)c(=O)n2C`, the activity change, negative = inhibition in [2] is -18.7%. The Potency in [3] was over 20.6 µM.

For the molecule `CCOC(=O)C1=C(CSc2nc3c(cc2C#N)CN(C)CC3)OC(N)=C(C#N)C1c1ccccc1` (stereo not drawn), the activity change, negative = inhibition in [2] was -2.2%. In assay [3], the Potency was over 20.6 µM.

For `CCCc1cc(-c2nc(N)ncc2-c2ccc3c(c2)OCCCO3)c(O)cc1OC`, the activity change, negative = inhibition in [2] is -29.1%. The Potency in [3] is over 20.6 µM.

With `c1ccc(CN2CCN(c3ncnc4c3[nH]c3ccccc34)CC2)cc1`, the activity change, negative = inhibition in assay [2] was -15.1%. Besides, the Potency in assay [3] is over 20.6 µM.

`O=C(O)CC(NCc1ccco1)C(=O)OCC1CCCO1` (stereo not drawn): the activity change, negative = inhibition in assay [2] is 11.5%. Besides, the Potency in assay [3] was over 20.6 µM.

For the molecule `Cc1ccccc1-c1nn2c(-c3ccccc3)nnc2s1`, the activity change, negative = inhibition in assay [2] was -18%. Also, the Potency in assay [3] is over 20.6 µM.

Regarding `CN1CCc2c(sc3c2c(=O)n(-c2ccccc2)c2nnc(SCc4ccccc4)n32)C1`, the activity change, negative = inhibition in assay [2] was -13.6%. Also, the Potency in assay [3] is over 20.6 µM.

Take `Oc1ccccc1-c1nc(NCc2ccco2)c2ccccc2n1`: the activity change, negative = inhibition in [2] was 19.5%. For the same molecule, the Potency in assay [3] was over 20.6 µM.

For `COc1ccc(/C(O)=C2\C(=O)C(=O)N(c3cc(C)on3)C2c2ccccc2OC)cc1` (stereo not drawn), the activity change, negative = inhibition in assay [2] was -12.4%. Also, in assay [3], the Potency is over 20.6 µM.

With `Clc1ccc2nc(N3CCNCC3)nc(-c3ccccc3)c2c1`, in [2], the activity change, negative = inhibition is 28.9%. The Potency in [3] was over 20.6 µM.

With `CCCSc1nnc(NC(=O)Nc2ccc(F)cc2)s1`, the activity change, negative = inhibition in [2] was -11.2%. The Potency in [3] was over 20.6 µM.

`COCCNC(=O)c1c(N)n(CCC2=CCCCC2)c2nc3ccccc3nc12`: the activity change, negative = inhibition in assay [2] is 28.7%. Also, the Potency in assay [3] is over 20.6 µM.

In the case of `N#CC(C#N)C(c1ccsc1)c1c(-c2ccccc2)[nH][nH]c1=O` (stereo not drawn), the activity change, negative = inhibition in assay [2] is -20.2%. Moreover, the Potency in assay [3] was over 20.6 µM.

For `CC(C)(C)c1cc(-c2ccco2)c(C#N)c(SCC#N)n1`, the activity change, negative = inhibition in assay [2] is 28.8%. The Potency in assay [3] is over 20.6 µM.

As for `CC(C)(C)C1CCC2(CC1)C(C#N)=C(SCC(=O)Nc1ccccc1)NC(=O)C2C#N` (stereo not drawn), the activity change, negative = inhibition in assay [2] was -1.12%. For the same molecule, the Potency in assay [3] is over 20.6 µM.

Regarding `COc1ccc(OC)c(NS(=O)(=O)c2ccc(N3CCCC3=O)cc2)c1`, the activity change, negative = inhibition in [2] was 18.1%. In [3], the Potency was over 20.6 µM.

`COc1cccc(-c2nc(NCC3CCCO3)c3ccccc3n2)c1O` (stereo not drawn): the activity change, negative = inhibition in [2] is -22.6%. The Potency in assay [3] was over 20.6 µM.

For the molecule `CCOC(=O)CSc1nnc2n(Cc3ccccc3)c(=O)c3c4c(sc3n12)CCC4`, the activity change, negative = inhibition in assay [2] was -11.8%. For the same molecule, in assay [3], the Potency was over 20.6 µM.

Take `CCCCCn1c2nc3ccccc3nc2c2c(=O)n(CC(C)C)cnc21`: the activity change, negative = inhibition in assay [2] is 2.71%. Besides, the Potency in assay [3] is over 20.6 µM.

With `Clc1ccc(-c2nnc3sc(Cc4cccs4)nn23)cc1`, in [2], the activity change, negative = inhibition is 2.06%. Also, the Potency in assay [3] is over 20.6 µM.

In the case of `CCSc1nnc(NC(=O)NC(CC)(C(F)(F)F)C(F)(F)F)s1`, in assay [2], the activity change, negative = inhibition is -15.5%. Further, the Potency in [3] was over 20.6 µM.

As to `C=CCOn1c(=O)c(-c2ccc(OC)cc2)[n+]([O-])c2ccccc21`, in assay [2], the activity change, negative = inhibition is -22.9%. Further, the Potency in [3] is over 20.6 µM.

For the molecule `CSc1nc2sc3c(c2c2nnnn12)CCCC3`, the activity change, negative = inhibition in [2] is 19.7%. The Potency in [3] was over 20.6 µM.

Regarding `C=CCNC(=O)C(C#N)c1nc2ccccc2nc1N1CCCCCC1` (stereo not drawn), in [2], the activity change, negative = inhibition is -18.4%. In assay [3], the Potency was over 20.6 µM.

For `Oc1oc(-c2ccco2)nc1C=Nc1cccc(Cl)c1`, the activity change, negative = inhibition in assay [2] was -27%. The Potency in assay [3] was over 20.6 µM.

On to `COCc1cc(=O)[nH]c(Nc2nc3ccc(C)cc3o2)n1`, for which the activity change, negative = inhibition in assay [2] is -0.718%. Further, the Potency in assay [3] is over 20.6 µM.

Consider `N#CC1=C(SCC(=O)c2ccc(Br)cc2)NC2=C(C(=O)CCC2)C1c1ccco1` (stereo not drawn), for which the activity change, negative = inhibition in assay [2] was -81.5% (active). The Potency in assay [3] is over 20.6 µM.

As for `Cc1c(O)c(CN2CCCC2)cc2c1oc(=O)c1ccccc12`, the activity change, negative = inhibition in [2] was 4.42%. Besides, in [3], the Potency is over 20.6 µM.

With `Clc1ccccc1CSc1nnc(-c2ccco2)c(-c2ccco2)n1`, in assay [2], the activity change, negative = inhibition is 10.8%. Also, the Potency in [3] was over 20.6 µM.

In the case of `CC1CCN(c2oc(-c3ccccc3Cl)nc2C#N)CC1`, the activity change, negative = inhibition in [2] is -14%. In assay [3], the Potency is over 20.6 µM.

Turning to `CC(C)C[C@H]1C(=O)N2CCC[C@H]2[C@]2(O)O[C@](NC(=O)[C@@H]3C=C4c5cccc6[nH]c(Br)c(c56)CC4N(C)C3)(C(C)C)C(=O)N12` (stereo partly drawn), the activity change, negative = inhibition in assay [2] was -20.7%. In addition, the Potency in [3] is over 20.6 µM.

For the molecule `CCCCCCCCCCCCCCCC(O)C(N)CO` (stereo not drawn), in [2], the activity change, negative = inhibition is -23.5%. Further, the Potency in assay [3] was over 20.6 µM.

Take `CCN1CCN(c2nc3c(C)cccn3c(=O)c2/C=C(\C#N)S(=O)(=O)c2ccc(C)cc2)CC1`: in assay [2], the activity change, negative = inhibition was 6.19%. Also, the Potency in assay [3] is over 20.6 µM.

For `Fc1ccc2[nH]c3c(N4CCSCC4)ncnc3c2c1`, the activity change, negative = inhibition in [2] is -16.7%. Further, the Potency in [3] is over 20.6 µM.

On to `CNCC[C@H](Oc1ccccc1C)c1ccccc1`, for which the Potency in [4] was 15.8 µM (active); in [3], over 46 µM. Moreover, in assay [5], the activity, negative = inhibition is -13.9% [at 38 µM]. The Potency result in assay [6] and in assay [8] was “inactive” in each case. Further, the molecule was classed as inactive in assay [7], in assay [9], in assay [10] and in assay [11].
